The source made the active and inactive calls. Cut-off read from the data, not from the text of the source: active = inhibition of mean fluorescence above about 33%; inactive = the rest.
Experiment: quorum sensing inhibitors in bacterial reporter, SAR follow-up, flow cytometry, SAR analogs (AID 1014);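 note: Staphylococcus aureus RN6390 with RNAIII-GFP reporter stimulated by AIP; bacteria incubated with compound for 3 hours at 37 °C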
Conditions: at 20 µM, stronger effect = higher value; inhibition of percent positive cells: flow cytometry fluorescence, measured here: percent reporter-positive cells

SMILES | inhibition of mean fluorescence | inhibition of percent positive cells
O=C(O)c1cc(Nc2ccccc2C(=O)O)nc(Nc2ccccc2C(=O)O)n1 | 2.4% (inactive) | -0.3%
COc1ccc(Nc2ccccc2C(=O)O)cc1 | 0.6% (inactive) | -2.8%
COc1ccc(C(=O)c2coc3ccc(O)cc23)cc1 | 5% (inactive) | 0.8%
O=C(NC1CCCCC1)C(c1cc2c(cc1[N+](=O)[O-])OCO2)N1CCN(c2ccccc2)CC1 (configuration not stated) | -34.9% (inactive) | 0.3%
O=C(NC1CCCC1)C(c1cc2c(cc1[N+](=O)[O-])OCO2)N1CCN(c2ccccc2)CC1 (configuration not stated) | -13.2% (inactive) | -1.6%
O=C(CN1CC(c2ccccc2)CC1=O)Nc1ccc2c(c1)OCO2 (configuration not stated) | 5.5% (inactive) | -0.1%
CC(C)c1ccc(NC(=O)C(c2ccc3c(c2)OCO3)N2CCC3(CC2)OCCO3)cc1 (configuration not stated) | 15.2% (inactive) | -0.8%
O=C(O)c1ccccc1Nc1c([N+](=O)[O-])c(=O)oc2ccccc12 | -23.2% (inactive) | -1.7%
COc1ccc(CC(=O)Nc2oc(-c3ccccc3)c(-c3ccccc3)c2C#N)cc1OC | 20% (inactive) | -0.5%
O=C(CCN1CCN(c2ccccc2)CC1)Nc1ccc2c(c1)OCO2 | 5.8% (inactive) | 1.3%
O=C(NCC(c1cccnc1)N1CCN(c2ccccc2F)CC1)c1ccccc1F (configuration not stated) | -1.3% (inactive) | -0.4%
O=C1CS/C(=N\C(=O)N2c3ccccc3Sc3ccccc32)N1 | 91.4% (active) | 52.4%
O=C(Nc1ccc2c(c1)OCO2)C(c1ccccc1)N1CCCCC1 (configuration not stated) | 40.3% (active) | -0.7%
CC1CCc2nn(CC(=O)Nc3ccc4c(c3)OCCO4)cc2C1 (configuration not stated) | 4.5% (inactive) | 0%
Cc1oc2ccc(O)cc2c1C(=O)OC(C)C | -11.3% (inactive) | 0.1%
O=C(NCC(c1cccnc1)N1CCN(c2ccccc2F)CC1)c1ccco1 (configuration not stated) | -27.7% (inactive) | -1.9%
CC1CCN(C(C(=O)Nc2ccc(C(C)C)cc2)c2ccc3c(c2)OCO3)CC1 (configuration not stated) | 35% (active) | -0.9%
CC1CCN(C(C(=O)NC2CCCCC2)c2cc3c(cc2[N+](=O)[O-])OCO3)CC1 (configuration not stated) | 6% (inactive) | 0.7%
Cc1nnc2c3ccccc3nc(Nc3ccccc3C(=O)O)n12 | 18.4% (inactive) | -0.2%
CC(=O)c1ccc(Nc2nc3c(S(=O)(=O)c4ccccc4)nnn3c3ccccc23)cc1 | 11.9% (inactive) | 0.1%
CC(C)c1ccc(NC(=O)C(c2cc3c(cc2[N+](=O)[O-])OCO3)N2CCOCC2)cc1 (configuration not stated) | 8.1% (inactive) | 0.7%
Cc1nnc(N2CCC(C(=O)Nc3ccc4c(c3)OCCO4)CC2)c2nn(-c3ccccc3)c(C)c12 | -7.3% (inactive) | 0%
Cc1cc(Nc2ccccc2C(=O)O)n2ncnc2n1 | -29.1% (inactive) | -0.3%
COc1ccc(Nc2nc3c(S(=O)(=O)c4ccc(Cl)cc4)nnn3c3ccccc23)cc1 | -19.3% (inactive) | -0.9%

SMILES | inhibition of mean fluorescence | inhibition of percent positive cells
CC1CCCN(C(C(=O)Nc2ccc3c(c2)OCCO3)c2ccccc2)C1 (configuration not stated) | 91.5% (active) | 63.1%
CC1CCCN(CCC(=O)Nc2ccc3c(c2)OCO3)C1 (configuration not stated) | -15.3% (inactive) | -1.5%
CC(=O)Nc1ccc(Nc2nc3c(S(=O)(=O)c4ccccc4)nnn3c3ccccc23)cc1 | -8% (inactive) | 3.3%
CC1CN(CCC(=O)Nc2ccc3c(c2)OCO3)CC(C)O1 (configuration not stated) | 14% (inactive) | -1.3%
O=C(NC1CCCC1)C(c1cc2c(cc1[N+](=O)[O-])OCO2)N1CCOCC1 (configuration not stated) | -11.5% (inactive) | -0.1%
CC1CCN(CC2CCN(C(=O)Nc3ccc4c(c3)OCCO4)CC2)CC1 | -3.7% (inactive) | 0%
O=C(NCC(c1cccnc1)N1CCc2ccccc21)c1cccc(F)c1 (configuration not stated) | 6.5% (inactive) | -2%
COc1ccc(N2CCN(C(CNC(=O)c3ccc(F)cc3)c3cccnc3)CC2)cc1 (configuration not stated) | -63.3% (inactive) | -1.5%
CCCCc1oc2ccccc2c1C(=O)c1ccc(O)cc1 | 84.9% (active) | 43.2%
COc1ccc(Nc2nc3c(S(=O)(=O)c4ccc(F)cc4)nnn3c3ccccc23)cc1 | -28.2% (inactive) | -1.1%
COc1c(F)c(F)c(C(=O)O)c(Nc2ccccc2)c1F | -23.9% (inactive) | -2.3%
CSCCC(NC(=O)c1ccccc1)C(=O)OCC(=O)Nc1sc2c(c1C#N)CCCC2 (configuration not stated) | 40.6% (active) | -0.2%
Cc1ccc(Nc2nc3c(S(=O)(=O)c4ccc(C(C)(C)C)cc4)nnn3c3ccccc23)cc1 | -38.2% (inactive) | -1%
COc1ccc(NC(=O)C(c2cc3c(cc2[N+](=O)[O-])OCO3)N2CCN(C=O)CC2)cc1 (configuration not stated) | -23.1% (inactive) | 0%
CCOC(=O)c1cnc2ccc(OC(F)(F)F)cc2c1Nc1ccccc1C(=O)O | 22.4% (inactive) | 0.6%
COc1ccc(NC(=O)C(c2cc3c(cc2[N+](=O)[O-])OCO3)N2CCCCC2)cc1 (configuration not stated) | -14.1% (inactive) | -1.6%
COc1ccc(Nc2nc3c(S(=O)(=O)c4ccc(Br)cc4)nnn3c3ccccc23)cc1 | 2.8% (inactive) | -0.8%
COc1cccc(Nc2c(F)c(OC)c(F)c(F)c2C(=O)O)c1 | -6.6% (inactive) | 0%
O=C(Nc1ccc2c(c1)OCCO2)C(c1ccc(F)cc1)N1CCCCC1 (configuration not stated) | 12.6% (inactive) | -0.6%
CC1CCN(C(C(=O)NC2CCCC2)c2cc3c(cc2[N+](=O)[O-])OCO3)CC1 (configuration not stated) | -5.4% (inactive) | -1%
COc1ccc(Nc2nc3c(S(=O)(=O)c4ccc(C(C)C)cc4)nnn3c3ccccc23)cc1 | -10.2% (inactive) | 0.3%
O=C(O)c1cc([N+](=O)[O-])cc([N+](=O)[O-])c1Nc1ccc(Cl)cc1 | -16.3% (inactive) | 0.2%
O=C(Nc1ccc2c(c1)OCCO2)C(c1ccccc1)N1CCOCC1 (configuration not stated) | 9.5% (inactive) | 2.3%
CCc1ccc(Nc2nc3c(S(=O)(=O)c4ccc(C(C)C)cc4)nnn3c3ccccc23)cc1 | 6.9% (inactive) | -1.1%

SMILES | inhibition of mean fluorescence | inhibition of percent positive cells
O=C(NCC(c1cccnc1)N1CCc2ccccc21)c1ccc(F)c(F)c1 (configuration not stated) | 19.9% (inactive) | -0.3%
O=C(NCC(c1cccnc1)N1CCN(Cc2ccccc2)CC1)c1ccccc1 (configuration not stated) | 12.3% (inactive) | -0.4%
CCc1ccc(Nc2nc3c(S(=O)(=O)c4ccccc4)nnn3c3ccccc23)cc1 | 20.8% (inactive) | -1.2%
O=C(O)c1ccccc1Nc1nc(N2CCCC2)nc(N2CCCC2)n1 | 10.8% (inactive) | -0.3%
O=C(Nc1ccc2c(c1)OCO2)C(c1ccc(Cl)cc1)N1CCC2(CC1)OCCO2 (configuration not stated) | -0.5% (inactive) | -0.8%
O=C(NCC(c1cccnc1)N1CCN(c2ccccc2F)CC1)c1cccs1 (configuration not stated) | 19.5% (inactive) | -0.4%
COc1cccc(C(=O)NCC(c2cccnc2)N2CCN(c3ccc(F)cc3)CC2)c1 (configuration not stated) | 8.6% (inactive) | 0%
Cc1ccc(S(=O)(=O)c2nnn3c2nc(Nc2cccc(C)c2)c2ccccc23)cc1 | 5.4% (inactive) | 1.5%
CCc1ccc(S(=O)(=O)c2n[nH]n3c2nc(=O)c2ccccc23)cc1 | 87.7% (active) | 53.5%
CC1CCN(C(=O)Cn2cc(SCC(=O)Nc3ccc4c(c3)OCO4)c3ccccc32)CC1 | -4.6% (inactive) | -0.2%
COc1ccc(S(=O)(=O)c2nnn3c2nc(Nc2ccccc2)c2ccccc23)cc1 | -22.4% (inactive) | 0.4%
Cc1ccc(C)c(S(=O)(=O)c2n[nH]n3c2nc(=O)c2sccc23)c1 | 35.2% (active) | 0%
Cc1oc2ccc(O)cc2c1C(=O)O | -20.2% (inactive) | -0.5%
CCOC(=O)c1c(-c2ccccc2)oc2ccc(O)cc12 | 13.3% (inactive) | -0.9%
O=C(NCC(c1cccnc1)N1CCN(c2ccccc2F)CC1)c1cccc(Cl)c1 (configuration not stated) | 67.2% (active) | 3.5%
COc1cccc(C(=O)NCC(c2cccnc2)N2CCN(c3ccccc3F)CC2)c1 (configuration not stated) | 7% (inactive) | -1.4%
O=C(NCC(c1cccnc1)N1CCN(c2ccc(F)cc2)CC1)c1cccs1 (configuration not stated) | 20.1% (inactive) | -0.3%
O=C(NCC(c1cccnc1)N1CCN(c2ccc(F)cc2)CC1)c1cccc(Cl)c1 (configuration not stated) | -11.7% (inactive) | -0.1%
O=C(NCC(c1cccnc1)N1CCOCC1)c1cccc(Cl)c1 (configuration not stated) | -6.2% (inactive) | 0.6%
COC(=O)c1c(C)oc2cc(Br)c(O)cc12 | -18% (inactive) | -1%
Cc1nnc(N2CCCC(C(=O)Nc3ccc4c(c3)OCO4)C2)c2nn(-c3ccccc3)c(C)c12 (configuration not stated) | -10.1% (inactive) | 0%
O=C(NCC(c1cccnc1)N1CCN(c2ccccc2F)CC1)C1CC1 (configuration not stated) | -8.8% (inactive) | -0.7%
Nc1c(Nc2ccccc2C(=O)O)c2ccccc2oc1=O | 0% (inactive) | -2.2%

Reference: PubChem BioAssay AID1014 (NMMLSC, 2008)
